Drawing on the supplement of paper PMC4840960, this text covers myelination for 37 compounds.

In this experiment the test system is E18 rat cortical neuron-glia co-culture. The experiment can be described thus: myelination (MBP fiber length per Olig2+ nucleus), % of 1 µM DAPT response (DMSO = 0) (% of DAPT); higher = more myelination, active = 50 or more. The settings on record: 1 µM; treatment time: 8 days (DIV5-DIV13). Put shortly: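 Rat cortical co-cultures from E18 tissue were dissociated with papain and plated at 20,000 cells/well on 96-well plates coated with poly-d-lysine/laminin. From DIV5 to DIV13, library compounds were added at 1 or 5 µM in myelination medium. After fixation in 4 % paraformaldehyde, cultures were immunostained for MBP and Olig2 and counterstained with DAPI, and four 10X fields were analysed in each of duplicate wells. The myelination value is the length of continuous straight MBP fibers per Olig2+ nucleus, normalised so that 0.1 % DMSO is 0 and a 1 µM positive control is 100.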
Turning to `COc1ccccc1N1CCN(CCCNc2cc(=O)n(C)c(=O)n2C)CC1` [Urapidil], the myelination was -28.5 (inactive). In the case of `O=C(O)COCCN1CCN(C(c2ccccc2)c2ccc(Cl)cc2)CC1` (configuration not stated) [Virlix], the myelination is -2.52 (inactive). For the compound `CC(C(=O)O)c1cccc(C(=O)c2ccccc2)c1` (configuration not stated) [Ketoprofen], the myelination was -5.15 (inactive). For `C[C@H](CS)C(=O)N1CCC[C@H]1C(=O)O` [Captopril] the value was -9.04 (inactive); for `CC(=O)/N=c1/sc(S(N)(=O)=O)nn1C` [Methazolamide], -8.24 (inactive); for `NC(N)=Nc1nc(CSCC/C(N)=N/S(N)(=O)=O)cs1` [Famotidine], -13.8 (inactive). Turning to `Cc1cccc(C)c1NC(=O)C1CCCCN1C` (configuration not stated) [Mepivacaine], the myelination was -12.3 (inactive).

`CN(Cc1cnc2nc(N)nc(N)c2n1)c1ccc(C(=O)N[C@@H](CCC(=O)O)C(=O)O)cc1` [Methotrexate]: the myelination was -20.4 (inactive). For `Cc1onc(-c2ccccc2)c1-c1ccc(S(N)(=O)=O)cc1` [Valdecoxib] the value was -12.1 (inactive). `C[C@H]1O[C@@H](O[C@H]2[C@@H](O)C[C@H](O[C@H]3[C@@H](O)C[C@H](O[C@H]4CC[C@@]5(C)[C@H](CC[C@@H]6[C@@H]5C[C@@H](O)[C@]5(C)[C@@H](C7=CC(=O)OC7)CC[C@]65O)C4)O[C@@H]3C)O[C@@H]2C)C[C@H](O)[C@@H]1O` [Digoxin]: the myelination was 34 (inactive). As for `C/C(=C\C(=O)OCCCCCCCCC(=O)O)C[C@@H]1OC[C@H](C[C@@H]2O[C@H]2[C@@H](C)[C@H](C)O)[C@@H](O)[C@H]1O` [Mupirocin], the myelination is -12.7 (inactive). Take `COc1ccccc1OCC(O)CN1CCN(CC(=O)Nc2c(C)cccc2C)CC1` (configuration not stated) [Ranolazine]: the myelination is -13.7 (inactive). In the case of `CN(C)CCOC(c1ccccc1)c1ccccc1` [Diphenhydramine], the myelination was -12.1 (inactive).

As for `Cc1c(O)c(=O)ccn1C` [Deferiprone], the myelination is -11.3 (inactive).

Consider `CN1CCCCC1CCN1c2ccccc2Sc2ccc([S+](C)[O-])cc21` (configuration not stated) [Mesoridazine], for which the myelination was -39.6 (inactive). On to `Cc1onc(-c2ccccc2)c1C(=O)N[C@@H]1C(=O)N2[C@@H]1SC(C)(C)[C@@H]2C(=O)O` [Oxacillin], for which the myelination was -4.75 (inactive). Turning to `COc1ccc(CCN(C)CCCC(C#N)(c2ccc(OC)c(OC)c2)C(C)C)cc1OC` (configuration not stated) [Verapamil], the myelination was -27.2 (inactive). For `COc1ccccc1OCC(O)COC(N)=O` (configuration not stated) [Methocarbamol], the myelination is -9.38 (inactive). On to `c1ccc(-c2ccc(C(c3ccccc3)n3ccnc3)cc2)cc1` (configuration not stated) [Bifonazole], for which the myelination is -18.8 (inactive). For `Cc1nc(=O)c2cc(CN(C)c3ccc(C(=O)N[C@@H](CCC(=O)O)C(=O)O)s3)ccc2[nH]1` [Raltitrexed] the value was 177; for `CCCNC(=O)NS(=O)(=O)c1ccc(Cl)cc1` [Chlorpropamide], -30.5 (inactive). In the case of `Cc1occc(=O)c1O` [Maltol], the myelination is -10.1 (inactive). For `COc1ccc(CC(C)NCC(O)c2ccc(O)c(NC=O)c2)cc1` (configuration not stated) [Formoterol] the value was -12.6 (inactive); for `CCC(=O)O[C@@H]1CC(=O)O[C@H](C)C/C=C/C=C/[C@H](O)[C@H](C)C[C@H](CC=O)[C@H](O[C@@H]2O[C@H](C)[C@@H](O[C@H]3C[C@@](C)(O)[C@@H](OC(=O)CC)[C@H](C)O3)[C@H](N(C)C)[C@H]2O)[C@H]1OC` [Midecamycin], -9.01 (inactive); for `CCc1ccc(CCOc2ccc(CC3SC(=O)NC3=O)cc2)nc1` (configuration not stated) [Pioglitazone], -2.52 (inactive). Regarding `CCOC(=O)[C@H](CCc1ccccc1)N[C@@H](C)C(=O)N1[C@H](C(=O)O)C[C@@H]2CCC[C@@H]21` [Ramipril], the myelination is -11.2 (inactive). For `CO[C@H]1/C=C/O[C@@]2(C)Oc3c(C)c(O)c4c(c3C2=O)C2=NC3(CCN(CC(C)C)CC3)NC2=C(NC(=O)/C(C)=C\C=C\[C@H](C)[C@H](O)[C@@H](C)[C@@H](O)[C@@H](C)[C@H](OC(C)=O)[C@@H]1C)C4=O` [Rifabutin] the value was -2.92 (inactive); for `CC(Cc1ccccc1)(NC(=O)CN)c1ccccc1` (configuration not stated) [Remacemide], -12.4 (inactive). For `CNCCCC12CCC(c3ccccc31)c1ccccc12` [Maprotiline], the myelination is -27.8 (inactive). `CC1COc2c(N3CCN(C)CC3)c(F)cc3c(=O)c(C(=O)O)cn1c23` (configuration not stated) [Ofloxacin]: the myelination is -16.9 (inactive). For `CC(C)OC(=O)CCC/C=C\C[C@@H]1[C@@H](CC[C@@H](O)CCc2ccccc2)[C@H](O)C[C@@H]1O` [Latanoprost], the myelination was -8.13 (inactive). The figure for `NS(=O)(=O)Cc1noc2ccccc12` [Zonisamide] is -33.9 (inactive); for `CC(C(=O)O)c1ccc(CC2CCCC2=O)cc1` (configuration not stated) [loxoprofen] it is 1.34 (inactive); for `COc1ccc2cc([C@H](C)C(=O)O)ccc2c1` [Naproxen] it is -5.15 (inactive). The figure for `CN(C)c1ccc(O)c2c1C[C@H]1C[C@H]3[C@H](N(C)C)C(O)=C(C(N)=O)C(=O)[C@@]3(O)C(O)=C1C2=O` [Minocycline] is -6.54 (inactive); for `CC(C)(S)[C@@H](N)C(=O)O` [Penicillamine] it is -2.14 (inactive); for `CN1CCN(CCCN2c3ccccc3Sc3ccc(Cl)cc32)CC1` [Prochlorperazine] it is -45.4 (inactive).
